From PubChem BioAssay
FadD28 binding: M. tuberculosis FadD28 bisubstrate binding inhibition; FadD28 bisubstrate probe binding, fluorescence polarization; inhibition, % at 12.5 µM; 360,000 tested, 0.22% active; in the data active means inhibition above about 8.5%, passing the limit was not always enough; inconclusive means no clear call, values can overlap the other calls
Mtb hypoxia rep: inhibitors of hypoxia-regulated fluorescent reporter in Mycobacterium tuberculosis | M. tuberculosis hypoxia-regulated fluorescent reporter, fluorescence | fluorescence inhibition, % (test concentration not listed) | 300,000 tested, 0.1% active; in the data active means fluorescence inhibition mostly above about 23%, no sharp cut-off; inactive means mostly below about 17%
Rv3671c protease: inhibitors of M. tuberculosis serine protease Rv3671c. AID 2606. 320,000 tested, 0.048% active. P9WHR9. inhibition, % at 5.96 µM; in the data active means inhibition above about 38%;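 further: extracellular domain of Rv3671c used as enzyme; 0% = enzyme with DMSO and 100% = no enzyme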
Target sequence (P9WHR9 whole entry, looked up, the tested form may be a part): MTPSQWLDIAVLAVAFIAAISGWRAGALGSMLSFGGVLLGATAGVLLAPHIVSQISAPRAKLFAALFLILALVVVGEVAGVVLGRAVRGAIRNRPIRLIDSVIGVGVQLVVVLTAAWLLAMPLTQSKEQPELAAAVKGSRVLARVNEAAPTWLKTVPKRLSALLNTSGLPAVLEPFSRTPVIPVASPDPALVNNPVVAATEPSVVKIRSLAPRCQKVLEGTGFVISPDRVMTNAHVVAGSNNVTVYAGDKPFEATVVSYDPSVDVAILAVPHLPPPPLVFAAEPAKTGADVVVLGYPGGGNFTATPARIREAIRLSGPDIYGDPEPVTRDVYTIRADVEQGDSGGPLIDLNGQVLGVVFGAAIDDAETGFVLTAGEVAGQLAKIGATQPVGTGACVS
FBA Mtb inh: Mtb fructose-bisphosphate aldolase inhibition. P9WQA3. purified M. tuberculosis FBA, fluorescence read-out. inhibition, % at 1 µM. 360,000 tested, 2.3% active. AID 588726;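 further: 0% = vehicle and 100% = reference inhibitor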
GDH-TPI counter-1: counter-screen for M. tuberculosis FBA inhibitors: GDH-TPI coupled enzymes. inhibition, % at 4.8 µM. GDH-TPI coupled enzyme counterscreen, NADH absorbance. 360,000 tested, 1.2% active. AID 588335; in the data active means inhibition above about 30%;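 further: 0% = DMSO wells and 100% = wells lacking the enzyme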
Mtb UGM inh: inhibitors of M. tuberculosis UDP-galactopyranose mutase; P9WIQ1; purified UGM, fluorescence polarization probe displacement; inhibition, % at 10 µM; 320,000 tested, 0.06% active; AID 504406; in the data active means inhibition above about 10%, passing the limit was not always enough; inconclusive means no clear call, values can overlap the other calls
Mtb FBA inh conf: Mtb FBA inhibition, confirmed; purified M. tuberculosis FBA, fluorescence read-out; inhibition, % at 1 µM; shares compounds with FBA Mtb inh; 5,600 tested, 78% active;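 further: 0% = vehicle wells and 100% = reference inhibitor wells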
GDH-TPI counter-2: GDH-TPI inhibition counter-screen for FBA inhibitors | shares compounds with FBA Mtb inh | GDH-TPI coupled enzyme counterscreen, fluorescence | inhibition, % at 1 µM | 5,600 tested, 81% active | AID 652141; in the data active means inhibition above about 10%
GDH-TPI dose: counter-screen for M. tuberculosis FBA inhibitors: GDH-TPI dose response | shares compounds with FBA Mtb inh | GDH-TPI coupled enzyme assay, fluorescence, artifact counterscreen | IC50, µM | 170 tested, 79% active; call rule not given here
* = called active by the depositor; ? = inconclusive; nt = no result given; + = active, no number; ! = not active in a repeat. Most compounds without a hit are left out; they make up all but 3.5% or so of the library. Unless noted, no stated cut-off is given here; in the data, active means inhibition above about 27%; inactive means the rest.

SMILES	FadD28 binding	Mtb hypoxia rep	Rv3671c protease	FBA Mtb inh	GDH-TPI counter-1	Mtb UGM inh	Mtb FBA inh conf	GDH-TPI counter-2	others
O=C(Cn1c(=O)cnc2ccccc21)Nc1cccc(S(=O)(=O)N2CCCCC2)c1	-4	9	-5	4	5	-3	nt	nt
C=C(C)COc1ccc2c(CC)cc(=O)oc2c1	-5	9	5	40*	1	1	85*	69*
Cc1cccc(C(=O)OCC(=O)NCc2ccc3c(c2)OCO3)c1C	0	nt	-7	1	-5	0	nt	nt
CC(Oc1ccc2c3c(c(=O)oc2c1)CCCC3)C(=O)NCC(O)c1ccccc1 (centres undefined)	0	-9	-6	50*	19	1	165*	117*
O=S(=O)(c1ccc2ccccc2c1)N1C=CC(C(F)(F)F)=NCC1	-1	nt	-4	86*	10	3	-9	-5
O=c1c2ccccc2nc(NN=Cc2c(O)ccc3ccccc23)n1O	nt	5	nt	nt	nt	nt	nt	nt
CCCCC(C)=NNC(=O)Nc1ccccc1	nt	7	nt	nt	nt	nt	nt	nt
CC(C)(C)OC(=O)NC(Cc1ccccc1)C(=O)NC(CO)C(O)C1CC1C(=O)N1CCCC1 (centres undefined)	nt	9	nt	nt	nt	nt	nt	nt
CC(C)Oc1ccc(C=NNC(=O)c2ccc(N(Cc3ccccc3)S(C)(=O)=O)cc2)cc1	nt	0	nt	nt	nt	nt	nt	nt
O=C(NCc1ccc(Cl)cc1)c1ccccc1CCc1ccccc1	-2	2	-13	4	6	4	nt	nt
CN(C)Cc1c(C(=O)NN=C/C=C/c2ccccc2)nnn1-c1nonc1N	nt	-9	nt	nt	nt	nt	nt	nt
N/C(=N\OC(=O)c1ccoc1)c1ccc(Br)cc1	-4	9	-6	38*	-3	0	155*	150*
COCCCNc1ccn2nc(-c3ccccc3)cc2n1	-1	nt	nt	21	7	nt	nt	nt
CCOC(=O)N1CCN(C(=O)COC(=O)c2ccccc2NCCO)CC1	-1	-9	3	107*	9	0	77*	78*
COc1ccccc1N1CCN(C(=O)COc2cc(C)cc3oc(=O)cc(C)c23)CC1	-2	6	0	5	4	1	nt	nt
O=C(c1cccs1)N1CCN(c2ccc([N+](=O)[O-])cc2F)CC1	-1	-3	0	-3	7	-2	nt	nt
COC1=Nc2ccccc2N2CCN=C12	-1	nt	nt	66*	nt	nt	12	7	GDH-TPI dose=3.5*
Cc1ccc(C(=NNc2nc3ccccc3s2)C2=C(O)c3ccccc3C2=O)cc1	nt	20	nt	nt	nt	nt	nt	nt
CC(=O)NC(=O)c1ccc(-c2ccc(Cl)cc2)o1	-2	3	-11	78*	21	0	46*	56*
Cc1ccc(Nc2cc(-c3ccccc3)nc3ncnn23)cc1	-1	18	2	-20	1	0	nt	nt
CCOCCCNC(=O)c1cc2cc3cc(OC)ccc3nc2o1	-4	6	-6	110*	2	1	91*	66*
Cc1ccc(O)c(Nc2c3ccccc3nc3ccccc23)c1	-1	18	-6	99*	4	0	+	+
Cc1[nH]n(-c2ccccc2)c(=O)c1C=NNC(=O)c1ccc(O)cc1O	nt	1	nt	nt	nt	nt	nt	nt
CCN(CC)CCNC(=O)c1cc2c(-c3cccc(OC)c3)nn(C)c2s1	-10	9	-12	60*	23	3	173*	129*
NC(=O)c1ccccc1NCC(=O)c1ccc(F)cc1	-3	6	-11	31*	-4	1	103*	87*
SMILES	FadD28 binding	Mtb hypoxia rep	Rv3671c protease	FBA Mtb inh	GDH-TPI counter-1	Mtb UGM inh	Mtb FBA inh conf	GDH-TPI counter-2	others
c1cncc(C2Nc3ccccc3-c3nc4ccccc4n32)c1 (centres undefined)	-3	-5	-14	36*	8	4	115*	92*
Cc1ccccc1S(=O)(=O)N1C(c2ccc(Cl)cc2)CC=C(C(=O)O)C1c1ccccc1 (centres undefined)	nt	-1	nt	nt	nt	nt	nt	nt
Cc1cc(C=C(C#N)C#N)c(C)n1-c1ccccc1	-3	nt	-3	-2	0	2	nt	nt
COc1ccccc1C(=O)ON=C(c1ccncc1)c1ccc([N+](=O)[O-])cc1	nt	-2	nt	nt	nt	nt	nt	nt
CCCNc1cc(C)c(C#N)c2nc3ccccc3n12	-3	17	-3	69*	14	-2	55*	45*
NC(=O)c1nc(-c2ccccc2)c(-c2ccccc2)[nH]c1=O	0	9	-1	67*	13	2	37*	22*
Cc1ccc(C(=O)NCc2ccc3c(c2)OCO3)c(Cl)c1	0	nt	nt	4	6	nt	nt	nt
CC1=Nn2c(nnc2-c2cc(-c3ccccc3)n[nH]2)SC1	-2	nt	-5	3	13	0	nt	nt
O=C(O)c1cccc(Nc2ncnc3ccccc23)c1	-3	3	2	49*	14	-3	83*	78*
CC(NC(=O)c1nc[nH]c1C(=O)NC(CCCCNC(=O)OC(C)(C)C)C(=O)OC(C)(C)C)C(=O)OC(C)(C)C (centres undefined)	nt	1	nt	nt	nt	nt	nt	nt
O=C(Cn1cnc2ccccc2c1=O)NN=Cc1ccc(Br)cc1	nt	-3	nt	nt	nt	nt	nt	nt
Cc1sc(NC(=O)/C=C/c2ccc3c(c2)OCO3)nc1-c1ccccc1	-5	3	-44	4	13	-2	nt	nt
COc1cc(C=NNc2nc3ccccc3[nH]2)cc(Br)c1OCC(=O)N(C)C	nt	3	nt	nt	nt	nt	nt	nt
O=C(O)c1cc(-c2c[nH]c3ccccc23)nc2ccc3ccccc3c12	2	nt	-6	45*	18	1	+	136*
COC(=O)c1cn(-c2ccccc2)nc1-c1ccccc1	2	nt	-5	36*	-8	-3	73*	56*
c1ccc(-c2nc(-c3nccc4ccccc34)oc2-c2ccccc2)cc1	-4	11	-29	62*	5	3	91*	52*
COC(=O)c1ccc(C(=O)OC)c(NC(=S)N2CCC(C)CC2)c1	2	8	-5	23	8	-5	nt	nt
COc1ccc2oc3ccccc3c(=O)c2c1	-1	-3	-8	101*	10	-3	+	+
COc1ccc2c(c1)c1c(c(=O)n(-c3ccc(C)cc3)c(=O)n1CC(=O)NCC1CCCO1)n2C (centres undefined)	-4	nt	nt	29*	-15	nt	38*	27*
CN(C)C=Nc1c(C#N)cnn1-c1nc2ccccc2s1	nt	14	nt	nt	nt	nt	nt	nt
COc1ccc(-c2ccc3c(c2)CN(C(=O)CCc2ccccc2)Cc2cnnn2-3)cc1	-8	nt	nt	63*	nt	nt	+	173*
